90 molecules from PubChem BioAssay AID485317 (Broad Institute, 2010) can be followed below.

The whole screen tested about 290,000 compounds, of which about 11,000 (3.8%) were called active. The entries come from a sample that favours actives as a whole. Unmarked numbers belong to inactive results.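 Rule for the calls: active = mean replicate inhibition above about 79%, with every replicate also reaching it (limit read from the data); inconclusive = only one of the two criteria met; inactive = mean below limit and not every replicate reaching it.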

The target of the test is FAD-linked sulfhydryl oxidase ALR (Homo sapiens) (UniProt P55789). Kind of test: inhibitors of human ALR sulfhydryl oxidase, primary screen, biochemical, H2O2 detection, HRP-luminol luminescence, single point (AID 485317). Conditions: purified ALR, DTT oxidation, hits give high values, concentration not given here.
FAD-linked sulfhydryl oxidase ALR (Homo sapiens), sequence (P55789 whole entry, looked up): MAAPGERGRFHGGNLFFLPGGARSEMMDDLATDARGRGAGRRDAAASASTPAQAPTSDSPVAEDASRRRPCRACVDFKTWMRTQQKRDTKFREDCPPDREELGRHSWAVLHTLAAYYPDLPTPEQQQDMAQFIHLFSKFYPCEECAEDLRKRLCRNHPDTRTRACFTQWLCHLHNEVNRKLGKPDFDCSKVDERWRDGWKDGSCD
For orientation: inhibition means the change of the read-out against control, counted positive when it falls. For the molecule `Cc1ccc(C(c2sc3nc(C)nn3c2O)N2CCN(c3ccc(F)cc3)CC2)cc1` (stereo not given), the inhibition was 2.24%.
Then `COc1ccc(/C=C/C(=O)Nc2cccnc2)cc1OC`, with -0.926%; and `Cc1cccc(C(C)C)c1NC(=O)COC(=O)C1CC(=O)N(Cc2ccccc2)C1` (stereo not given), with -1.43%; and `CC(=O)Nc1ccc(S(=O)(=O)Nc2nc(-c3ccc(C(C)(C)C)cc3)cs2)cc1`, with 14.9%.
To `CC(C)CN(C(=O)CSc1ncnc2sccc12)C1CCS(=O)(=O)C1` (stereo not given) belongs 5.3%; to `CCCCc1ccc(NS(=O)(=O)c2cccc(C(=O)N3CCCN(C)CC3)c2)cc1`, -4.55%.
Then `OC(COCC1COc2ccccc2O1)CN1CCN(c2ccc(F)cc2)CC1` (stereo not given), with 81.2% (active).
With `Cc1nc2c(c(C)nn2-c2ccccc2)c(C)c1C`, the inhibition is -7.19%.
`O=C(CN1C(=O)c2ccccc2S1(=O)=O)NC1CCCCC1`: the inhibition is -2.86%.
Then `CC(=O)NCCn1c(SCC(=O)Nc2ccc(C)cc2)nc2ccccc2c1=O`, with -3.53%; and `CCn1nc(C(=O)NNS(=O)(=O)c2cc(/C=C/C(=O)O)cc(OC)c2OC)c2ccccc2c1=O`, with 4%; and `CCOc1cc(-c2cc(-c3ccc(OC)cc3)nc(N)c2C#N)ccc1O`, with 41.9%.
Turning to `Cc1ccc(NC(=O)c2cnc(SCC(=O)NCC3CCCO3)n(C)c2=O)cc1` (stereo not given), the inhibition is -10.7%.
To `CCOC(=O)C1CCCN(C(=O)c2ccc(C)c(S(=O)(=O)N3CCCCC3)c2)C1` (stereo not given) belongs -0.131%; to `Cc1ccc(Nc2nc(-c3ccc(O)cc3O)cs2)nc1`, 98.8% (active).
To `COCCNC(=O)CCCN1C(=O)c2ccccc2Sc2ncccc21` belongs -3.3%.
To `O=C(NC(CC(=O)N1CCN(c2ccccc2)CC1)c1ccccc1)c1ccccc1Cl` (stereo not given) belongs 22.4%; to `COc1ccc(CCNC(=S)N2CCN(S(=O)(=O)c3ccc(Cl)cc3)CC2)cc1`, -0.053%.
As to `Cc1cccc(N=C2NC(=O)/C(=C/c3cn(C)c4ccccc34)S2)c1`, the inhibition was -1.56%.
To `CC(=O)C1=C(O)C(=O)N(c2ccc(Br)cc2)C1c1ccc([N+](=O)[O-])cc1` (stereo not given) belongs 96.7% (active); to `COCCNC(=S)N(Cc1cccnc1)Cc1ccc(OC)c(OC)c1`, -1.92%.
To `N#CCN(C(=O)COC(=O)C1CC2CCCC(C1)C2=O)c1ccccc1` (stereo not given) belongs -1.07%.
To `O=C(COC(=O)c1ccc([N+](=O)[O-])o1)NC12CC3CC(CC(C3)C1)C2` belongs -29.8%; to `O=C(CSc1nc2[nH]ncc2c(=O)[nH]1)Nc1ccc(F)cc1`, -2.71%.
Consider `O=C1COc2ccc(C(=O)CSc3ccc(Br)cc3)cc2N1`, for which the inhibition is -4.57%.
On to `CSc1nsc(NC(=O)Nc2ccccc2)n1`, for which the inhibition is 4.37%.
To `COc1ccc(C2CC(c3cccs3)=NN2c2ccc(F)cc2)cc1OC` (stereo not given) belongs -1.9%; to `CN(N)c1nc(N2CCCC2)nc(N2CCCC2)n1`, -6.99%.
To `CCOC(=O)c1c(NC(=O)CSc2nnc(C)c(=O)[nH]2)sc2c1CCC2` belongs 90% (active).
To `COc1ccc2nc3n(c(=O)c2c1)-c1cc(C)ccc1C(=O)NC3Cc1ccc(O)cc1` (stereo not given) belongs -1.57%; to `Nc1nnc(SCC(=O)Nc2ccc3nc(SCC(=O)Nc4ccccc4)sc3c2)s1`, -42%; to `O=C(Nc1ccc(N2CCCCC2)cc1)c1cc(S(=O)(=O)N2CCOCC2)ccc1F`, 40.2%.
In the case of `O=C1NN(c2ccccc2)C(=O)/C1=C/c1ccc(-c2cccc(C(=O)O)c2)o1`, the inhibition is 98.7% (active).
Take `CN(C)c1ccc(NC(=O)CSc2n[nH]c(-c3ccco3)n2)cc1`: the inhibition was 98.9% (active).
For the molecule `CC(C)c1ccc(Nc2nnc(SCC(=O)c3nnc(-c4ccccc4)o3)s2)cc1`, the inhibition was 98.1% (active).
`COc1cc(OC)cc(-c2sc3ccc(OC)cc3c2-c2ccc3cc[nH]c3c2)c1`: the inhibition is 0.621%.
For `CC1CC(=O)Nc2ccccc2N1C(=O)COc1ccc2cc(Br)ccc2c1` (stereo not given), the inhibition is 12.2%.
To `COc1ccc(N2CCC(N3CCN(C)C(CCO)C3)CC2)cc1` (stereo not given) belongs 86.4% (active); to `Cc1nc2ncnn2c(C)c1CCC(=O)N1CCN(C(=O)c2ccco2)CC1`, 0.394%; to `CC(NS(=O)(=O)c1ccccc1)c1n[nH]c(=S)n1-c1ccccc1` (stereo not given), 86.4% (active).
To `C=CCn1c(CNC(=O)c2ccco2)nnc1SCC(=O)c1ccc(OC)cc1` belongs 29.4%.
To `Cc1cc(SCc2c(F)cccc2Cl)nc(=O)[nH]1` belongs 35.2%; to `Cc1cc(C)cc(N)c1`, 8.46%; to `O=S(=O)(ON(c1ccccc1)S(=O)(=O)c1ccccc1)c1ccccc1`, -14.1%.
On to `CSCCC(NC(=O)COc1ccccc1)C(=O)N(C)CC(=O)Nc1ccc(C)cc1` (stereo not given), for which the inhibition is -1.79%.
To `Cc1ccc(OCC(=O)Nc2ccccc2C(=O)NC2CC2)cc1` belongs -2.04%; to `C[C@H]1CN([C@@H](C)CO)C(=O)Cc2cc(NC(=O)Cc3ccccc3)ccc2O[C@H]1CN(C)S(=O)(=O)c1cccs1`, 2.5%.
To `O=C(CCNC(=O)c1ccc(Br)cc1)NCC(c1ccco1)N1CCCCC1` (stereo not given) belongs 1.52%; to `COC(=O)c1ccccc1NC(=S)NC(=O)c1ccccc1F`, 97.1% (active).
To `Cc1cc(C)c(C)c(S(=O)(=O)N2CCN(C(=O)c3ccc4c(=O)n5c(nc4c3)CCC5)CC2)c1C` belongs -2.44%; to `Oc1ccc(-c2[nH]ncc2-c2nc3ccccc3s2)c(O)c1`, 83.3% (active); to `COc1ccc(-c2nc(CS(=O)(=O)CC(=O)NCc3cccc(Br)c3)c(C)o2)cc1`, 22.1%.
As for `COc1ccc(S(=O)(=O)NCc2cccnc2)cc1NC(=O)c1ccc(C)cc1`, the inhibition was -2.4%.
To `O=C(NNC1CC(=O)N(c2cccc(Cl)c2)C1=O)c1cccnc1` (stereo not given) belongs 11.7%.
To `CC1(c2nnc(Cc3ccccc3)o2)CC(c2ccccc2F)=NO1` (stereo not given) belongs 1.62%; to `Cc1ccc(S(=O)(=O)N2CCN(C(=O)Cn3c(=O)cnc4ccccc43)CC2)c(C)c1`, -23.6%.
To `Cc1ccc(C2CC(=O)NC(SCC(=O)OCc3ccccc3)=C2C#N)o1` (stereo not given) belongs 98.4% (active); to `CCCCC/C=C/C1=CC(=O)C[C@H](c2ccc(Cl)cc2)C1`, 5.58%.
Turning to `O=C(CCc1nc2sc3c(c2c(=O)[nH]1)CCCC3)NCC(=O)Nc1ccccc1Br`, the inhibition was 18.6%.
Then `CCn1c2ccccc2c2cc(NC(=O)C/C(C)=N/NC(=O)c3ccccc3N)ccc21`, with -1.26%.
To `O=C(Nc1ncccc1O)c1ccc(S(=O)(=O)N2CCCCCC2)cc1` belongs -12.4%; to `O=C(COc1ccccc1F)Nc1nc(-c2ccccn2)cs1`, -5.87%.
Then `O=C(Nc1ccon1)c1nc[nH]c1C(=O)NCc1ccccc1`, with -9.59%; and `CCN(CC)CCCNC(=O)CCc1ccccc1`, with -4.98%; and `O=C(c1ccncc1)N1CCN(S(=O)(=O)c2cccc([N+](=O)[O-])c2)CC1`, with -48.9%.
As to `CCOc1ccc(NC(=O)c2ccc(NC(=O)COC(=O)c3ccc(NC(=O)CC#N)cc3)cc2)cc1`, the inhibition was 1.83%.
To `N#Cc1c(-c2ccc(F)cc2)nc(-c2ccccc2)[nH]c1=O` belongs 47.4%.
To `c1ccc(-c2cc(-c3ccccc3)[nH]n2)cc1` belongs -15.4%.
Then `O=C(O)c1ccccc1C(=O)NC1=NN(c2ccccc2)CC1`, with 98.4% (active); and `Cc1ccc(S(=O)(=O)N(C)C)cc1NC(=O)CN1c2cccc3cccc(c23)S1(=O)=O`, with -16.6%; and `COc1ccc(-c2cc3ncccc3cn2)cc1`, with 23.1%.
Turning to `O=S(=O)(NCC1CN(S(=O)(=O)c2ccc3c(c2)OCCO3)C1)c1c(F)cccc1F`, the inhibition is -2.88%.
Then `CCCN(CC1CC1)C(=O)COC(=O)c1ccc(C)cc1O`, with 5.02%; and `COc1ccc(-c2csc(Nc3ccc(O)cc3)n2)cc1`, with 74.3%.
On to `CC(C)C(NC(=O)c1c(F)cccc1F)C(=O)NNC(=O)c1ccccc1` (stereo not given), for which the inhibition was -7.7%.
To `COc1ccc(N2CCN(C(=O)CCNC(=O)c3ccc(Br)cc3)CC2)cc1` belongs -0.657%; to `CC(C)(C)c1ccc(OC2=CS(=O)(=O)c3ccccc32)cc1`, 4.58%; to `Cc1ccc(C(=O)NCC(=O)NC2CC2)cc1`, 0.292%.
Then `CCCn1c(=S)[nH]c2ccc(C(F)(F)F)cc21`, with 96.9% (active).
To `COc1cccc(CNC(=O)CN2C(=O)NC(Cc3ccccc3)(c3ccccc3)C2=O)c1` (stereo not given) belongs -2.85%; to `CCCN(CC(=O)NC(=O)NC1CCCCC1)CC(=O)Nc1cc(Cl)ccc1Cl`, -2.78%; to `Cc1ccccc1-n1c(C)cc(/C=C2\NC(=O)NC2=O)c1C`, -11.5%.
Take `O=C(CNCCC1=CCCCC1)Nc1ccccc1N1CCCCCC1`: the inhibition is 19.2%.
Then `Cn1c(Nc2cccc(Cl)c2)nc2ccccc21`, with 10.5%; and `CC(=O)c1ccc(-c2nnc(CCC(=O)N(C)Cc3cnc4ccccn34)o2)s1`, with 96.1% (active); and `CC(CCc1ccccc1)NC(=O)c1ccc(Br)o1` (stereo not given), with -19.9%.
Then `CC1CCCCC1NC(=O)Cn1c(=O)cnc2ccccc21` (stereo not given), with -5.91%; and `CCc1ccc(NC(=O)CN2C(=O)COc3ccc(S(=O)(=O)N4CCCC4)cc32)cc1`, with -3.09%.
To `COc1cccc(C(=O)Nc2ccc(N3CCN(C(=O)c4ccco4)CC3)cc2)c1` belongs -0.228%; to `CCC1CO/C(=C(\C(=C(Cl)Cl)N2CCOCC2)[N+](=O)[O-])N1` (stereo not given), 81% (active).
